# Screening data: PubChem, SRMLSC
# Compounds with a hit are over-represented: about 6.8% of the library has one in this group of screens.
# Spn DPM-DC inh: S. pneumoniae DPM-DC inhibition; purified DPM-DC, PK/LDH coupled NADH fluorescence; hit rate 0.49% among 65,000; calls only at 10 µM; AID 556;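 active = the 320 compounds with the highest percent inhibition in the single-dose primary screen, excluding strongly autofluorescent ones, cut at about 32% in these data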;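 also: kinetic rate of NADH fluorescence loss reporting ADP formed by the decarboxylase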
# Autofluor 339: intrinsic fluorescence of library compounds, ex339/em460 – biochemical, MLSMR library, data from DPM-DC assay, artefact control, profiling panel; compound autofluorescence, ex339/em460 nm, NADH buffer; stronger effect = higher value; 1 = no-compound wells, NADH background; AID 709; fluorescence fold increase at 10 µM; hit rate 5.5% among 65,000;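 active = at 10 µM, mean starting fluorescence two-fold or more over control wells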;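 also: signal is the first read of a kinetic run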
# NADH enzymes: inhibition of NAD/NADH coupling enzymes, library profiling | coupled PK/LDH NADH assays, four targets | IC50, µM (series often up to 10 µM), without a hit: at the highest dose inhibition | hit rate 0.02% among 65,000 | AID 774;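 active = single-dose screening hits from any of four coupled enzyme assays that gave an IC50 when retested across doses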;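 also: the DPM-DC format reads NADH fluorescence rather than 340 nm absorbance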
# Spn PMK inh: blocks S. pneumoniae phosphomevalonate kinase; purified PMK, PK/LDH-coupled NADH absorbance 340 nm; inhibition, % at 10 µM; hit rate 0.49% among 65,000;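 active = top-ranked compounds by inhibition in the single 10 µM screen, taking a fixed number of the strongest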;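 also: 0% = full reaction with DMSO carrier and 100% = background rate without enzyme reaction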
# Abs 340nm: compounds absorbing at 340 nm. compound absorbance at 340 nm, fold over control. 65,000 tested, under 10 active. AID 708. fold change at 10 µM;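 active = at 10 µM dose, initial 340 nm absorbance at least 2 fold that of control wells; inactive = change under 2 fold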;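 also: initial absorbance extrapolated from kinetic A340 decline of NADH oxidation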
# Spn MK inh: S. pneumoniae mevalonate kinase inhibition. purified MK, PK/LDH-coupled NADH absorbance 340 nm. inhibition, % at 10 µM. hit rate 0.48% among 65,000. AID 555;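 active = ranked among the strongest by inhibition in the single 10 µM screen, a fixed top-ranked set picked for dose follow-up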
# Starred values were filed as active, the others as inactive; i = inactive; . = no result shown; + = active, no number.
SMILES,Spn DPM-DC inh,Autofluor 339,NADH enzymes,Spn PMK inh,Abs 340nm,Spn MK inh
CCOC(=O)C1CCCN(C(=O)c2cc3c(=O)n4cccc(C)c4nc3n2C)C1 (centres undefined),.,3.4*,2%,12,1,3
CC(C)OC(=O)CC(=O)CSc1nc2c(cc1C#N)CCCC2,.,3.7*,7%,8,1,6
O=c1[nH]c2ccccc2nc1-c1cccs1,.,4.9*,6%,11,1.1,0
CC1Cc2ccccc2C(=O)N1 (centres undefined),i,1.1,8%,11,1,10
COc1cc(C2Nc3cccc4cccc(c34)N2)ccc1OC(C)=O,i,1.5,7%,12,1.1,8
CCOc1ccc2[nH]c(=O)c(CN(CCOC)C(=O)N3CCOCC3)cc2c1,.,3*,4%,13,1,1
COc1ccc(-n2c(N)c(C(=O)NCC3CCCO3)c3nc4ccccc4nc32)c(OC)c1 (centres undefined),.,3.9*,8%,5,1,11
CC(=O)Nc1ccc(S(=O)(=O)NCc2csc(C)n2)cc1,i,1.1,10%,23,0.98,7
CC(C)(CNC(=O)c1cc2ccccc2o1)N1CCOCC1,i,1.1,5%,16,1,0
Cc1ccc(C)c2[nH]c(=O)c(CCNC(=O)c3ccc(S(=O)(=O)N(C)C)cc3)cc12,i,1.1,2%,12,1,1
CC1(C)CC(=O)C2=C(C1)NC(=O)CC2c1cccc(F)c1 (centres undefined),i,1.2,4%,12,0.99,0
CC(C)c1cc(=O)oc2c3c4c(cc12)CCCN4CCC3,.,2.1*,5%,4,1.1,6
CC1(C)CC(=O)C2=C(C1)NC(Nc1nc3ccccc3o1)=NC21CCCCC1,i,2.4*,4%,1,1.1,3
Cc1c(O)c(CN2CCCC(C)C2)cc2c3c(c(=O)oc12)CCC3 (centres undefined),.,2.5*,4%,3,1,6
COc1cccc(NC(=O)CN2C(=O)COc3ccc(Cl)cc32)c1,i,0.99,8%,17,1,6
Cc1cccn2c(=O)c3cc(C(=O)NC4CCS(=O)(=O)C4)sc3nc12 (centres undefined),.,2.1*,6%,9,1.1,3
CNC(=O)Cn1ncc2c(C)n(Cc3ccc(C)cc3)c(C)c2c1=O,i,1.1,11%,34*,1,0
CC(NC(=O)OC(C)(C)C)C(=O)Oc1ccc2ccc(=O)oc2c1 (centres undefined),.,2.3*,3%,0,1,6
CCOc1ccc2oc(-c3ccccc3)c(C(=O)N3CCN(C)CC3)c2c1,.,2.2*,0%,0,1.1,0
CC1(C)CC2CC(C)(CN2C(=O)COC(=O)c2ccc(Cl)cc2N)C1 (centres undefined),.,4.2*,9%,9,1,9
Cc1cc(C)c(-c2cc(C(F)(F)F)no2)c(=O)[nH]1,.,3.7*,12%,9,1.2,15
O=C(Nc1ccc(F)cc1)N1CCC(c2nc3c(nnn3Cc3cccc(Cl)c3)c(=O)[nH]2)CC1,i,0.97,22%,9,1,49*
O=C(NCc1ccco1)C(c1cccs1)N(C(=O)C1COc2ccccc2O1)c1cccc(O)c1 (centres undefined),i,1.1,2%,7,1,0
CC(C)CCNC(=O)c1cnn2c(C(F)(F)F)cc(-c3ccco3)nc12,i,3*,12%,14,1.1,2
COc1ccc2c(=O)c3c(=O)n(Cc4ccco4)c(C4CCCCC4)nc3oc2c1,i,1,8%,12,1,11
SMILES,Spn DPM-DC inh,Autofluor 339,NADH enzymes,Spn PMK inh,Abs 340nm,Spn MK inh
O=C(O)c1ccccc1C(=O)NCc1ccccc1,i,0.94,4%,0,1.1,11
CC1(C(=O)N(CC(=O)NC2CCCC2)C2CCCC2)CC(=O)N=C2C=CC=CN21 (centres undefined),.,3.8*,7%,8,1,5
COC(=O)Nc1nnc(CCc2ccccc2)s1,i,1,4%,10,0.99,6
COc1ccc(C2CC(c3cccc(C)c3)n3nc(N)nc3N2)cc1 (centres undefined),+,0.14,40%,15,1.1,6
COc1ccccc1CCNC(=O)c1ccoc1C,i,1.1,8%,9,1,15
CC(=O)NCCn1c(SCc2ccccc2F)nc2ccccc2c1=O,i,1.1,5%,13,1.1,2
CCCC(=O)c1cc(F)c(N2CCOCC2)cc1C,i,1.1,6%,13,1,5
O=C(NCCN1CCOCC1)c1ccc(-c2ccccc2)cc1,i,1.1,5%,0,1.1,16
CC12C=CC3(CN(Cc4ccccc4)C(=O)C3C1C(=O)NC1CC1)O2 (centres undefined),i,1,11%,28*,0.97,5
N#CC1=C(O)C(c2ccccc2)n2c1nc(=O)c1ccccc12 (centres undefined),.,5*,2%,0,1.1,3
CS(=O)(=O)N1CCCC(C(=O)NCc2ccc(F)cc2)C1 (centres undefined),i,1,7%,21,0.97,1
CC1(c2ccccn2)Nc2ccccc2-c2nc3ccccc3n21 (centres undefined),.,3.8*,4%,5,1.1,2
Cc1c2c(n3c(nc4ccccc43)c1C#N)N(Cc1ccccn1)CC2,.,4.9*,10%,19,0.98,0
O=C1c2ccccc2C(Nc2ccc(F)cc2F)N1CCN1CCOCC1 (centres undefined),i,1,2%,4,0.98,8
Cc1ccc(N=c2oc3cc(O)ccc3cc2C(N)=O)cc1,i,2.2*,2%,1,1.1,6
CC1CCc2c(sc(NC(=O)c3noc4c3CCCC4)c2C(N)=O)C1 (centres undefined),.,4.8*,3%,0,1.1,6
CCCN(CCC)C(=O)c1ccc2c(c1)N(Cc1ccccc1)C(=O)CS2=O (centres undefined),i,1,4%,3,1,10
O=C(CSc1nnc(COc2ccc3c(c2)CCCC3)o1)Nc1ccc(F)cc1,i,1,3%,0,1,9
CN(C)c1ccc(C2C3C(=O)NC(=O)C3ON2c2ccc(Cl)cc2)cc1 (centres undefined),i,1.1,5%,8,1.1,7
CCOC(=O)CSC1=C(C#N)C(c2ccccc2Cl)C(C(=O)OC)C(=O)N1 (centres undefined),i,1.1,8%,11,1.1,9
Cc1ccc2c(n1)sc1c(N)ncnc12,i,2.1*,15%,14,1,9
COc1ccc(CNC(=O)C2CCN(S(=O)(=O)c3cccc4cccnc34)CC2)cc1,i,1.1,15%,27*,1,2
CCCn1c(C)nc2c(c1=O)c1nc3ccccc3nc1n2-c1ccc2c(c1)OCCO2,+,2.6*,31%,0,1.1,3
CCCCC(=O)Nc1cc(N(C)C)nc2ccccc12,.,3.8*,14%,12,1,15
COC(=O)c1ccc(S(=O)(=O)N(Cc2cc3cc4c(cc3[nH]c2=O)OCO4)C2CCCCC2)cc1,.,3.6*,6%,2,1,10
COC(=O)c1cc2c(=O)n3cccc(C)c3nc2n(Cc2cccnc2)c1=N,.,2.3*,3%,0,1,5
CCOc1ccc2nc(NCCNC(=O)C(C)C)c(C)cc2c1,.,4.7*,10%,11,1,9
